The structures appear in SMILES notation. The panel holds about 79,000 compounds, 15% with a hit somewhere; the sample as a whole holds those more often. Calls of active or inactive are those of the source. Rule as the data show it: active = growth inhibition above about 70%; inactive = the rest.

Growth inhibition data for 40 compounds are collected here from PubChem BioAssay (NCI).

A short description of the first experiment: NCI Yeast Anticancer Drug Screen. Data for the rad50 strain (AID 155).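 Also: 0% = growth of vehicle-only cultures of the same strain.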 Conditions: S. cerevisiae rad50 strain growth inhibition; at 50.0 µM; hits give high values. In a few lines: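 Inhibition values express reduced yeast growth in compound-treated cultures relative to vehicle-treated controls.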
Take `CCCCC1(NN=C2CCCCC2)C(=O)N(c2ccccc2)N(c2ccccc2)C1=O`: the growth inhibition is -11.2% (inactive).

As to `C=Cc1ccccc1N=NC(C(=O)OC)=P(c1ccccc1)(c1ccccc1)c1ccccc1`, the growth inhibition is -24.2% (inactive). Still for that read-out and setting: under `CC(C)COC1=CC(=O)c2ccccc2C1=O` stands 16.4% (inactive); under `CC(=O)Cc1ccc([N+](=O)[O-])cc1`, -0.1% (inactive); under `c1cc2c3c(cccc3c1)N=S=N2`, 25.4% (inactive). On the same count and under the same terms, to `O=C1NC(Cc2c[nH]c3ccccc23)C(=O)N2CCCC12` (configuration not stated) belongs -4.85% (inactive). Consider `N#C/C(=C\c1cccs1)C(=O)c1ccco1`, for which the growth inhibition is 10.2% (inactive). Still for that read-out and setting: under `C=CCNCC(O)C(F)(F)C(F)(F)C(F)(F)C(F)(F)C(F)(F)C(F)(F)F` (configuration not stated) stands 22.5% (inactive); under `CSc1cc(Cl)c(C)cc1S(=O)(=O)NC(=O)NNc1ccccn1`, -4.3% (inactive); under `NC(=O)CNCC1Cc2ccccc21` (configuration not stated), 21.8% (inactive). The same measure, in the same setting: under `Nc1ccc2ccccc2c1N=Nc1ccc(/C=C/c2ccc(N=Nc3c(N)ccc4ccccc34)cc2S(=O)(=O)O)c(S(=O)(=O)O)c1` stands 23.4% (inactive). On to `COc1ccc(CNc2ccccc2)cc1`, for which the growth inhibition was -2% (inactive). The same measure, in the same setting: to `CC1CCN(CCOC(=O)c2ccc(OC(C)C)cc2)C1` (configuration not stated) belongs 8.1% (inactive); to `O=C(CO)CC(=O)C(=O)Nc1ccccc1`, -10.8% (inactive); to `O=C1CSC(c2ccc(C(F)(F)F)cc2)N1c1nncs1` (configuration not stated), -1.2% (inactive). As to `CC(=O)Nc1ccc(N(C)C)c(C)c1`, the growth inhibition was -6.65% (inactive). Turning to `Cc1cc(NCCN(C)C)nc(Nc2ccc(Cl)cc2)n1`, the growth inhibition is 50.8% (inactive). For `O=C(c1nc2ccc([N+](=O)[O-])cc2[nH]c1=O)C(O)c1ccc([N+](=O)[O-])cc1` (configuration not stated), the growth inhibition was -1.9% (inactive).

Regarding `NCC(=O)NCC(=O)NCC(=O)NCC(=O)NCC(=O)NCC(=O)O`, the growth inhibition is 26.1% (inactive). The same measure, in the same setting: under `Nc1cnccn1` stands 1.55% (inactive). For `Cc1csc2n(C)c(=O)c3ccccc3[n+]12`, the growth inhibition was 16.8% (inactive). Still for that read-out and setting: under `CSc1ncnc2ncn(C)c12` stands 11.9% (inactive).

A short description of a further experiment: NCI Yeast Anticancer Drug Screen. Data for the mec2-1 strain (AID 157). The conditions noted are these: S. cerevisiae mec2-1 strain, at 50.0 µM, hits give high values. In a few lines: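 Growth inhibition is read against vehicle-treated controls after compound exposure of the mec2-1 yeast strain, which is defective in DNA damage repair or cell cycle control.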
Consider `COC(=O)/C=C(/C(=O)OC)N(O)C(=O)CN1C(=O)c2ccccc2C1=O`, for which the growth inhibition is -15.9% (inactive). Regarding `Cc1ccc(N=c2cc(-c3ccccc3)oc3ccccc23)cc1`, the growth inhibition was -1.25% (inactive).

`COc1ccc2c(c1)C(N)CC2=O` (configuration not stated): the growth inhibition was 7.7% (inactive). Regarding `COc1ccc(/C=C2\C(=O)N(C(=O)Cc3ccccc3)N=C2C)cc1OC`, the growth inhibition was -20.2% (inactive). Still for that read-out and setting: to `C=C(C)c1ccc(C(=C)C)cc1` belongs -40.9% (inactive); to `NC(=O)CN1CC(C2=C(O)CN(CC(N)=O)C2=O)=CC1=O`, -8.6% (inactive); to `CC(O)C(=O)NN` (configuration not stated), -17.7% (inactive). Same read-out and setting: under `CCCCOc1cc2c(cc1C(C)c1ccccc1)OCO2` (configuration not stated) stands -3.95% (inactive).

For the compound `C=CCO[Si](OCC=C)(OCC=C)OCC=C`, the growth inhibition is -19% (inactive). Same read-out and setting: under `NCCN1C(=O)c2ccccc2C1(O)c1ccc(Cl)cc1` (configuration not stated) stands -35.4% (inactive); under `CCCCSc1nc2c([nH]1)c(=O)n(C)c(=O)n2C`, 2.8% (inactive). Take `O=C(O)CSc1n[nH]c(-c2ccc(O)cc2)n1`: the growth inhibition was -7.25% (inactive).

For the compound `CCOC(=O)c1ccc(NC(=O)/C=C/C(=O)O)cc1`, the growth inhibition is -17.9% (inactive). Turning to `CN1CCC=C(COC(=O)C(C)(C)C)C1`, the growth inhibition was 4.9% (inactive).

Consider `COc1ccc2nc3cc(Cl)ccc3c(Sc3ccc(NC(C)=O)cc3)c2c1`, for which the growth inhibition is -5% (inactive).

Take `CC(C)C(=O)Nc1ccc(Cl)c(Cl)c1`: the growth inhibition is 6.35% (inactive). Take `O=C(c1ccccc1)[C@@H]1C[C@H](Sc2ccccc2)c2cc(Cl)ccc2N1`: the growth inhibition is -10.5% (inactive). With `NCCCNCCCCNC(=O)C(O)NC(=O)CC(O)CCCCN=C(N)N` (configuration not stated), the growth inhibition is -0.6% (inactive). The same measure, in the same setting: under `CCCCC1(NN=C2CCCCC2)C(=O)N(c2ccccc2)N(c2ccccc2)C1=O` stands -6.2% (inactive). The same measure, in the same setting: under `C=Cc1ccccc1N=NC(C(=O)OC)=P(c1ccccc1)(c1ccccc1)c1ccccc1` stands 20.9% (inactive).

For the compound `CC(C)COC1=CC(=O)c2ccccc2C1=O`, the growth inhibition is 17.4% (inactive). Same read-out and setting: under `CC(=O)Cc1ccc([N+](=O)[O-])cc1` stands -9.25% (inactive). On the same count and under the same terms, to `c1cc2c3c(cccc3c1)N=S=N2` belongs -7.45% (inactive).

Consider `O=C1NC(Cc2c[nH]c3ccccc23)C(=O)N2CCCC12` (configuration not stated), for which the growth inhibition was 1% (inactive). Same read-out and setting: to `N#C/C(=C\c1cccs1)C(=O)c1ccco1` belongs 4.65% (inactive); to `C=CCNCC(O)C(F)(F)C(F)(F)C(F)(F)C(F)(F)C(F)(F)C(F)(F)F` (configuration not stated), 28.9% (inactive); to `CSc1cc(Cl)c(C)cc1S(=O)(=O)NC(=O)NNc1ccccn1`, -1.6% (inactive).

Turning to `NC(=O)CNCC1Cc2ccccc21` (configuration not stated), the growth inhibition was 6.85% (inactive).

Consider `Nc1ccc2ccccc2c1N=Nc1ccc(/C=C/c2ccc(N=Nc3c(N)ccc4ccccc34)cc2S(=O)(=O)O)c(S(=O)(=O)O)c1`, for which the growth inhibition is 18.2% (inactive). Still for that read-out and setting: to `COc1ccc(CNc2ccccc2)cc1` belongs 11.8% (inactive). `CC1CCN(CCOC(=O)c2ccc(OC(C)C)cc2)C1` (configuration not stated): the growth inhibition is 12.6% (inactive). Still for that read-out and setting: under `O=C(CO)CC(=O)C(=O)Nc1ccccc1` stands -22.9% (inactive). As to `O=C1CSC(c2ccc(C(F)(F)F)cc2)N1c1nncs1` (configuration not stated), the growth inhibition was -3.5% (inactive). For the compound `CC(=O)Nc1ccc(N(C)C)c(C)c1`, the growth inhibition is -7.55% (inactive). Still for that read-out and setting: to `Cc1cc(NCCN(C)C)nc(Nc2ccc(Cl)cc2)n1` belongs 19.4% (inactive).

For `O=C(c1nc2ccc([N+](=O)[O-])cc2[nH]c1=O)C(O)c1ccc([N+](=O)[O-])cc1` (configuration not stated), the growth inhibition was -6.2% (inactive). Regarding `NCC(=O)NCC(=O)NCC(=O)NCC(=O)NCC(=O)NCC(=O)O`, the growth inhibition is 16.4% (inactive). Same read-out and setting: to `Nc1cnccn1` belongs 4.1% (inactive); to `Cc1csc2n(C)c(=O)c3ccccc3[n+]12`, 9.4% (inactive). In the case of `CSc1ncnc2ncn(C)c12`, the growth inhibition was -2.6% (inactive).
